Source: PubChem BioAssay
CHX counter – Cycloheximide Counterscreen for Small Molecule Inhibitors of Shiga Toxin. max response, %. cell reporter, cycloheximide protein synthesis inhibition counterscreen. hit rate 12% among 300,000; in the data active means max response mostly above about 13%, no sharp cut-off; inactive means mostly below about 14%; further: read at 38.3 µM for the half of the compounds with a filed dose; 0% is about no effect
Sm TGR block – qHTS Assay for the Inhibitors of Schistosoma Mansoni Peroxiredoxins. hit rate 3% among 360,000. Potency, µM (series often up to 114 µM), for inactives: top-dose activity change, negative = inhibition, hits mostly inhibitors. Schistosoma mansoni thioredoxin glutathione reductase (TGR), Q962Y6. purified TGR, DTNB reduction, TNB absorbance 405 nm; active means well fitted inhibition curve with a large enough effect; inconclusive means small, poorly fitted or top-dose-only effect; inactive means no such curve, though single readings can be large or run the other way; further: potency means the concentration at half of the fitted maximal effect; on the % scale 0 is the no-effect control and ±100 the full control effect; nearly all actives have a fitted effect of over 60% in size
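Kinetic colorimetric format: TGR-catalysed, NADPH-driven DTNB reduction monitored via TNB absorbance. Enzyme dispensed at 20 nM; compound exposure 15 min at room temperature before reaction start.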
FMDV inh – High Throughput Screening for Foot and Mouth Disease Virus Antivirals | FMDV antiviral cell-based qHTS | Potency, µM (titrated, usually from 57.9 µM), for the others: top-dose activity change, negative = inhibition, hits mostly inhibitors | hit rate 1.2% among 410,000 | AID 1159524, 2015; calls by dose curve; tested in HEK293T cells; further: read-out not given here; potency means the concentration at half of the fitted maximal effect; on the % scale 0 is the no-effect control and ±100 the full control effect; nearly all actives have a fitted effect of over 45% in size
Shiga toxin inh – A qHTS for Small Molecule Inhibitors of Shiga Toxin; Vero cells, Shiga toxin protein synthesis inhibition reporter; inhibition, % at 38.7 µM; hit rate 9.2% among 290,000; AID 2315, 2010; in the data active means inhibition mostly above about 28%, no sharp cut-off; inactive means mostly below about 43%; further: 0% is about no effect
* hit, by the source's call; ? = inconclusive; . = no result given; + = active, no number. An excerpt weighted towards active compounds, which were near 12% of everything screened.

SMILES | CHX counter | Sm TGR block | FMDV inh | Shiga toxin inh
O=C(CSc1nnc(-c2ccccc2)o1)Nc1ccccc1F | 23* | -8% | 26% | 6
Fc1ccc(NC(=S)NCc2ccc3c(c2)OCO3)cc1 | -1 | -14% | 26% | 25
Cc1cccc(N2CCN(C(=O)c3cccc(-n4c(C)nc5cccnc54)c3)CC2C)c1 (stereo not given) | . | 3% | 18µM* | .
Cc1nc2cc(NC(=O)Nc3ccc(Br)cc3)ccc2o1 | 47* | -3% | 9% | 99*
Cc1cc2c(cc1NS(=O)(=O)c1cccc(C#N)c1)n(C)c(=O)c(=O)n2C | . | 0% | 2% | .
Cc1cccc(OCC(=O)N(Cc2cccc(Cl)c2)Cc2ccco2)c1C | . | -1% | -27% | .
Cc1cnc(C(=O)N2CCc3c([nH]c4ccccc34)C2c2ccc(F)cc2)cn1 (stereo not given) | 4 | 7% | 5% | 25
CCOc1cc(CNc2ccc(N3CCOCC3)cc2)cc(Br)c1OCC | -3 | -11% | ? | -12
COc1cccc2[nH]c3c(N4CCCCC4)ncnc3c12 | 45* | 0% | 2% | 67
O=C(Cc1cccs1)Nc1ccc(N2CCOCC2)cc1 | 24* | -11% | 68% | 111*
Cc1cc(C)n2nc(C(=O)Nc3ccc4c(c3)OCCO4)nc2n1 | . | -18% | 22% | .
COC(=O)c1sc(NC(=S)NC(=O)c2ccccc2)nc1C | 26* | -23% | 29% | -9
O=C(NCCN1Cc2ccccc2C1=O)c1cccs1 | 21* | -30% | 25% | 47*
COC(=O)c1c(-c2cccs2)csc1NC(=O)c1cc(OC)cc(OC)c1 | . | 7% | 0% | .
CN(C)c1ccc(CC2C(=O)Nc3ccccc32)cc1 (stereo not given) | 22* | 14µM* | 50% | 50*
COc1cc(CN2CCC3(CCC(CNC(=O)c4cc(C)nn4C)O3)CC2)ccc1F (stereo not given) | . | . | 3% | .
Nc1nc(N)c2cc(CNc3ccc(Cl)c(Cl)c3)ccc2n1 | . | . | 35µM* | .
Cn1nc(-c2ccccc2F)c2cc(C(=O)Nc3ccc4c(c3)OCCO4)sc21 | 15 | 13% | -14% | 16
O=C(Nc1cccc(NC(=O)c2ccccc2Cl)c1)c1cccc(Br)c1 | . | 3% | -4% | .
CCNC(=O)O/N=C(\C)c1sc(-c2ccc(Cl)cc2)nc1C | 52* | 23% | 18% | 114*
COc1ccc(Cl)cc1NC(=O)Cc1ccc(NC(=O)N2CCCCc3ccccc32)cc1 | . | -6% | -15% | .
CCOc1ccc(C(=O)c2oc3ccccc3c2NC(=O)c2cc(-c3ccc(C)cc3)on2)cc1 | . | -17% | -26% | .
COc1cccc(NS(=O)(=O)c2ccc3[nH]cc(C(=O)NC4CCCCC4)c(=O)c3c2)c1 | . | -4% | -16% | .
CCN(CC)S(=O)(=O)c1ccc2c(c1)N(CC(=O)N1CCN(c3cccc(C)c3C)CC1)C(=O)CO2 | . | 4% | -15% | .
COc1ccc(NC(=O)c2cc(C3CC3)nc3c2c(C)nn3-c2ccc(C)cc2)cc1OC | . | 8% | -24% | .
SMILES | CHX counter | Sm TGR block | FMDV inh | Shiga toxin inh
COC(=O)C1=NN(C(=O)c2ccc(C)cc2)C(O)(c2ccc(Cl)cc2)C1 (stereo not given) | -1 | 8% | . | 3
FC(F)(F)c1ccccc1-c1ccc2ncnc(NCc3cccnc3)c2c1 | . | . | -23% | .
COc1ccc(NC(=O)c2ccccc2)cc1 | . | -1% | 51% | .
O=C(Nc1ccc2c(c1)OCCO2)c1ccc(Br)cc1 | 33* | 2% | 2% | 48
COc1ccc(N(CC(=O)NCCc2cccc(C)c2)S(=O)(=O)c2c(C)nn(C)c2C)cc1 | . | 0% | -24% | .
COC(=O)N1C(=O)[C@@](c2ccccc2)(C(C)C)N1C(=O)OC | 20* | 35µM* | ? | 10
CC[n+]1c(/C=C/N(C)c2ccccc2)sc2ccc(Cl)cc21 | -2 | -24% | . | 2
N#Cc1cccc(NC(=O)N2CCCC3(CCN(C(=O)c4ccco4)CC3)C2)c1 | . | . | -9% | .
CCCCn1c(=O)c2oc3ccccc3c2n(CC(=O)Nc2cccc(Cl)c2)c1=O | . | 0% | -5% | .
CCC(O)CNC(=O)c1cnn(-c2ncc3c(n2)-c2ccccc2CCC3)c1C1CC1 (stereo not given) | . | . | 38% | .
CCc1c(C)sc2c1CCN(C(=O)Nc1cc(C)ccc1C)C2c1ccc(OC)cc1 (stereo not given) | . | 7% | -3% | .
CC(=O)c1cccc(NC(=O)c2ccccc2-c2ccccc2C(=O)O)c1 | -5 | -19% | 9% | -16
COc1cc(NC(=O)CN(C)S(=O)(=O)c2ccc(-c3ccc(=O)[nH]n3)s2)cc(OC)c1 | 3 | 32µM* | -4% | -16
CN(C)S(=O)(=O)c1ccccc1N=C=S | 0 | 16µM* | -5% | -2
CC(=O)OCC1=C(C(=O)O)N2C(=O)[C@@H](NC(=O)CSc3ccncc3)[C@H]2SC1 | . | 45µM* | -4% | .
Cc1nn(C)c(C)c1CNC(=O)c1cnn2c1NC(c1ccccc1)CC2C(F)(F)F (stereo not given) | 0 | 6% | . | -5
O=C(CCC1COc2ccccc2O1)N1CCCC1 (stereo not given) | 8 | 0% | 18% | 8
O=C(COc1ccc(Br)cc1Cl)NC(=S)N1CCc2ccccc21 | 35* | 6% | 14% | 50*
COc1ccc(Cl)cc1NC(=O)CSc1nc(-c2ccco2)cc(C(F)(F)F)n1 | . | 1% | 0% | .
O=C(NCCc1ccccc1)Nc1ccc(Cl)cc1 | 46* | 5% | 26% | 46*
CC(C)(C)OC(=O)NCc1ccc(CNC(=O)c2nc[nH]c2C(=O)N2CCc3ccccc3C2)cc1 | . | 3% | 40µM* | .
COc1ccc(N2C(=O)CC(NNC(=O)c3ccc(Br)s3)C2=O)cc1 (stereo not given) | 1 | 9% | -2% | 8
Cc1ccc(CN(C(=O)Cn2nnc3ccccc32)C(C(=O)NCc2ccco2)c2ccc(C)o2)cc1 (stereo not given) | 16* | 0% | -25% | 42*
CC1CCN(c2ccc(-c3cccc(NC(=O)C(F)(F)F)c3)nn2)CC1 | -16 | -20% | 16µM* | -27
N#CCn1cnc2c(oc3ccccc32)c1=O | 13* | 1% | 5% | 10
SMILES | CHX counter | Sm TGR block | FMDV inh | Shiga toxin inh
O=C(Nc1ccc(Cl)c(Cl)c1)N(Cc1c[nH]c2ccccc12)C1CCCCC1 | . | -4% | 59% | .
C=CCNC(=O)/C(C#N)=C/c1ccc2c(c1)OCCO2 | 40* | -17% | 64% | 85*
Cc1nonc1C1CCCN1C(=O)c1cc(COc2ccc(F)cc2F)on1 (stereo not given) | 41* | 7% | 31% | 103*
CC(C)Cn1c(/C=C/c2ccc(F)cc2)nc2ccccc21 | . | 4% | 6% | .
Cc1ccc(C(c2sc3ncnn3c2O)N2CCCCC2)cc1 (stereo not given) | 10* | 5% | 26% | 37*
O=C(Cc1ccc(OCc2ccccc2)cc1)NCc1ccc2c(c1)OCO2 | . | . | 4% | .
O=C(NCC1CCCO1)c1cccc2c1C(=O)c1ccc(N3CCC(Cc4ccccc4)CC3)cc1S2(=O)=O (stereo not given) | . | . | 13µM* | .
